To fix the notation:
T1: RBFOX1 RRM (Homo sapiens, UniProt Q9NWB1 109-208)
T1 sequence: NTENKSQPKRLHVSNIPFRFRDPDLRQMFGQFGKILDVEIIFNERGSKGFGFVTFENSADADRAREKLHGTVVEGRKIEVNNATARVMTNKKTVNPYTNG

B1: AGAAACC (DNA:RNA)
RNA: GGGAGACCGGAAUUCAGAUUGUCCAGAAACCUUAAAUCCCGUCGUAGCCACCA
DNA 1: CAATCTGAATTCCGGTCTCCC
DNA 2: TGGTGGCTACGACGGGATT
B2: CUCAAUG (DNA:RNA)
RNA: B1 RNA with A25C, G26U, A27C, C30U, C31G
DNA 1: CAATCTGAATTCCGGTCTCCC
DNA 2: TGGTGGCTACGACGGGATT
B3: CGCGAUA (DNA:RNA)
RNA: B1 RNA with A25C, A27C, A28G, C30U, C31A
DNA 1: CAATCTGAATTCCGGTCTCCC
DNA 2: TGGTGGCTACGACGGGATT
B4: ACCAGGG (DNA:RNA)
RNA: B1 RNA with G26C, A27C, A29G, C30G, C31G
DNA 1: CAATCTGAATTCCGGTCTCCC
DNA 2: TGGTGGCTACGACGGGATT
B5: GUCCCCC (DNA:RNA)
RNA: B1 RNA with A25G, G26U, A27C, A28C, A29C
DNA 1: CAATCTGAATTCCGGTCTCCC
DNA 2: TGGTGGCTACGACGGGATT
B6: ACUCCAA (DNA:RNA)
RNA: B1 RNA with G26C, A27U, A28C, A29C, C30A, C31A
DNA 1: CAATCTGAATTCCGGTCTCCC
DNA 2: TGGTGGCTACGACGGGATT
B7: ACCAGAU (DNA:RNA)
RNA: B1 RNA with G26C, A27C, A29G, C30A, C31U
DNA 1: CAATCTGAATTCCGGTCTCCC
DNA 2: TGGTGGCTACGACGGGATT
B8: AAGCGUC (DNA:RNA)
RNA: B1 RNA with G26A, A27G, A28C, A29G, C30U
DNA 1: CAATCTGAATTCCGGTCTCCC
DNA 2: TGGTGGCTACGACGGGATT
B9: CAUGGGA (DNA:RNA)
RNA: GGGAGACCGGAAUUCAGAUUGUCCCAUGGGAUUAAAUCCCGUCGUAGCCACCA
DNA 1: CAATCTGAATTCCGGTCTCCC
DNA 2: TGGTGGCTACGACGGGATT

Substitutions are numbered along the chain they refer to; changes in the protein carry UniProt numbers. The full ranking holds about 16,000 sequences; the median of “ka relative to ugcaugu” is about 0.0091, and the highest 2% start at about 0.032. The sample holds the highest values, similar sequences and a random draw of the others, so the mix is not that of the screen.

For the test, the target named is T1, RBFOX1 RRM. The test is described as follows: EMSA; HiTS-Eq, 1 nM pool, 10 min; buffer printed only for the single-RNA assays: 10 mM Tris pH 7.5, 150 mM NaCl, 3.4 mM EDTA, 0.001% NP-40, 30 C. As to conditions: tags: His6 N-terminal (pET28a); label: 5' 32P. The procedure, abridged: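 Purified wild-type or mutant RbFox RRM at increasing concentrations was equilibrated with 1 nM of 5′-radiolabelled RNA carrying 7 randomized nucleotides for 10 min in 50 µL. Unbound RNA was separated by 8% native PAGE and sequenced. Relative association constants came from read-count changes of each RNA species compared with the control reaction, normalised to the cognate motif.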
For orientation: Mobility shift assays separate free from complexed probe on a gel.
Take B1: the binding signal is 0.00391 KA relative to UGCAUGU.
Turning to B2, the binding signal was 0.00378 KA relative to UGCAUGU.
On to B3, for which the binding signal was 0.00807 KA relative to UGCAUGU.
Consider B4, for which the binding signal is 0.00782 KA relative to UGCAUGU.
For B5, the binding signal is 0.0163 KA relative to UGCAUGU.
Take B6: the binding signal is 0.000959 KA relative to UGCAUGU.
For the molecule B7, the binding signal was 0.00102 KA relative to UGCAUGU.
Under B8 stands 0.00965 KA relative to UGCAUGU; under B9, 0.00261 KA relative to UGCAUGU.
